In PubChem BioAssay (Tox21):
Results filed as inconclusive are left out. Where a call stands in place of a potency, no number is given. Activity calls are given as the source filed them. Calls follow the shape of the full dose curve.

How the values were obtained:
[1] = molecular target: Acetylcholinesterase (Homo sapiens) (UniProt P22303); assay: Acetylcholinesterase (AChE) small molecule antagonists: colormetric cell-based qHTS assay (AID 1347395); also: nearly all actives have a fitted effect of over 30% in size; also: potency is read from the fitted curve at half-maximal effect
Acetylcholinesterase (Homo sapiens), sequence (P22303 whole entry, looked up): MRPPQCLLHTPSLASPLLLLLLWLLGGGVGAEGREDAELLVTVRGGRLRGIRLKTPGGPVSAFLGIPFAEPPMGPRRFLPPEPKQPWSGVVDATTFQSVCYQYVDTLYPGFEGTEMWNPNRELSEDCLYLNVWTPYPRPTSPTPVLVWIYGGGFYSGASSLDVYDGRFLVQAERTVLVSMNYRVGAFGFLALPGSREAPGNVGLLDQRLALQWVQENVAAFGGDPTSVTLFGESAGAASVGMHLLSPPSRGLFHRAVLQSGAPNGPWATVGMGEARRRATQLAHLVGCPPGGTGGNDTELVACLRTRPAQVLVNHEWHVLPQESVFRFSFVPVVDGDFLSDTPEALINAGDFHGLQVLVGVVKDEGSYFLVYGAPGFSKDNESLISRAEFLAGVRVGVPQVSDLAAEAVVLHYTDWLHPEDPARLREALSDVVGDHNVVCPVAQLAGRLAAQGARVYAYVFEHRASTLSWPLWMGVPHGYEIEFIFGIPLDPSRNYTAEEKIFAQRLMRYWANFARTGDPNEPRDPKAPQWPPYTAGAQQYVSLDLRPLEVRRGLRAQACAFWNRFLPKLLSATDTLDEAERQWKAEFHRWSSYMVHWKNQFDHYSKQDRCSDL
Procedure, shortened: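 Endogenous AChE of human neuroblastoma SH-SY5Y cells was measured with an Ellman-type DTNB/acetylthiocholine mix. Compound pretreatment lasted 30 min at 37 C; substrate reaction ran 90 min at 37 C.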

[2] = molecular target: Acetylcholinesterase (Homo sapiens) (UniProt P22303); assay: Acetylcholinesterase (AChE) small molecule antagonists: enzyme-based qHTS assay (AID 1347397); conditions: Potency: AChE enzyme activity inhibition; outcome: AChE enzyme activity inhibition; also: nearly all actives have a fitted effect of over 55% in size; also: potency is read from the fitted curve at half-maximal effect
Procedure, shortened: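 Colorimetric DTNB read-out of thiocholine released from acetylthiocholine by recombinant human AChE (50 mU/mL as dispensed). Compounds were preincubated 30 min at RT before substrate/DTNB addition, with a 10 min RT reaction.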

[3] = molecular target: Acetylcholinesterase (Homo sapiens) (UniProt P22303); assay: Acetylcholinesterase (AChE) small molecule antagonists: fluorescence cell-based qHTS assay (AID 1347398); conditions: Potency: AChE activity; outcome: AChE activity; also: nearly all actives have a fitted effect of over 50% in size; also: potency is read from the fitted curve at half-maximal effect
Procedure, shortened: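 SH-SY5Y, 2,000 cells/well, attached overnight; cmpd 30 min 37 C; acetylthiocholine/Thiolite Green cocktail 40 min RT; fluorescence Ex/Em 490/520 nm.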

[4] = molecular target: Acetylcholinesterase (Homo sapiens) (UniProt P22303); assay: Acetylcholinesterase (AChE) small molecule antagonists: enzyme-based qHTS assay with human liver microsomes (AID 1347399); conditions: Potency: qHTS inhibition; outcome: qHTS inhibition; also: nearly all actives have a fitted effect of over 60% in size
Procedure, shortened: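 Recombinant human AChE (50 mU/mL in the enzyme mix) and human liver microsomes (0.25 mg/mL final) were preincubated with compound and NADPH (0.25 mg/mL final) for 30 min at 37 C. Acetylthiocholine/DTNB was then added; thiocholine was read colorimetrically after 10 min at room temperature.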

SMILES | Potency [1] | Potency [2] | Potency [3] | Potency [4] | activity, negative = inhibition [1] | activity change, negative = inhibition [2] | activity change, negative = inhibition [3] | activity change, negative = inhibition [4]
COC(=O)Cc1cccc2ccccc12 | inactive | inactive | inactive | inactive |  |  |  | 
COc1ccccc1OC(=O)Oc1ccccc1OC | inactive | inactive | inactive | inactive |  |  |  | 
CCCCCCCCCCCC(=O)OC | inactive | inactive | inactive | inactive |  |  |  | 
CCCc1cc(C(N)=S)ccn1 | inactive | inactive | inactive | inactive |  |  |  | 
COc1cc(/C=C/C(=O)O[C@H]2CC[C@]34C[C@]35CC[C@]3(C)[C@@H]([C@H](C)CCC=C(C)C)CC[C@@]3(C)[C@@H]5CC[C@H]4C2(C)C)ccc1O | inactive | inactive | inactive | inactive |  |  |  | 
C[C@]12CCC(=O)C=C1[C@@H]1C[C@@H]1[C@H]1[C@@H]3[C@@H]4C[C@@H]4[C@@]4(CCC(=O)O4)[C@@]3(C)CC[C@@H]12 | inactive | inactive | inactive | inactive |  |  |  | 
OC[C@H]1O[C@@H](O[C@H]2[C@H](O)[C@@H](O)[C@H](O)O[C@@H]2CO)[C@H](O)[C@@H](O)[C@H]1O | inactive | inactive | inactive | inactive |  |  |  | 
CC(C)(N)CO | inactive | inactive | inactive | inactive |  |  |  | 
c1ccc(-c2ccccn2)nc1 | inactive | inactive | inactive | inactive |  |  |  | 
NC(N)=NCCC[C@H](N)C(=O)O |  |  |  |  | 5.24% [at 10.5 µM] (inactive) | -0.554% [at 10.5 µM] (inactive) | 6.4% [at 10.5 µM] (inactive) | -0.0087% [at 10.5 µM] (inactive)
OCC(CO)(CBr)CBr | inactive | inactive | inactive | inactive |  |  |  | 
CCOCCC(=O)OCC | inactive | inactive | inactive | inactive |  |  |  | 
O=C(O)Cc1cc(I)c(Oc2cc(I)c(O)c(I)c2)c(I)c1 | inactive | inactive | inactive | inactive |  |  |  | 
Nc1ncnc2c1ncn2[C@@H]1O[C@H](CO)[C@@H](O)[C@H]1O | inactive | inactive | inactive | inactive |  |  |  | 
CCC(C)c1cc(C(C)(C)C)c(O)c(C(C)(C)C)c1 (stereo not given) | inactive | inactive | inactive | inactive |  |  |  | 
CCCCCCOC(=O)c1ccc(O)cc1 | inactive | inactive | inactive | inactive |  |  |  | 
C/C=C/C(=O)N(CC)c1ccccc1C | inactive | inactive | inactive | inactive |  |  |  | 
Cc1c[nH]c(=O)[nH]c1=O | inactive | inactive | inactive | inactive |  |  |  | 
CN(C)c1ccc(CCO)cc1 | inactive | inactive | inactive | inactive |  |  |  | 
CCCOC(=O)C(C)O (stereo not given) | inactive | inactive | inactive | inactive |  |  |  | 

SMILES | Potency [1] | Potency [2] | Potency [3] | Potency [4] | activity, negative = inhibition [1] | activity change, negative = inhibition [2] | activity change, negative = inhibition [3] | activity change, negative = inhibition [4]
C[Si](C)=O |  |  |  |  | -2.31% [at 10.5 µM] (inactive) | -1.81% [at 10.5 µM] (inactive) | 0.274% [at 10.5 µM] (inactive) | -0.0165% [at 10.5 µM] (inactive)
OCc1c2ccccc2cc2ccccc12 | inactive | inactive | inactive | inactive |  |  |  | 
CCc1oc2ccccc2c1C(=O)c1cc(I)c(O)c(I)c1 | inactive | inactive | inactive | inactive |  |  |  | 
O=S(=O)(O)c1ccc(N=Nc2c(O)ccc3cc(S(=O)(=O)O)ccc23)cc1 | inactive | inactive | inactive | inactive |  |  |  | 
C#C[C@]1(O)CC[C@H]2[C@@H]3CCC4=CC(=O)CC[C@@H]4[C@H]3CC[C@@]21CC | inactive | inactive | inactive | inactive |  |  |  | 
O=C(O)c1cccc(C(=O)O)c1 | inactive | inactive | inactive | inactive |  |  |  | 
CCCCCCCN | inactive | inactive | inactive | inactive |  |  |  | 
CC(=O)CC/C=C(\C)CC/C=C(\C)CC/C=C(\C)CCC=C(C)C | inactive | inactive | inactive | inactive |  |  |  | 
COCCOCC(OC)OC | inactive | inactive | inactive | inactive |  |  |  | 
O=C(O)c1ccccc1C(=O)O | inactive | inactive | inactive | inactive |  |  |  | 
COC(=O)[C@H]1[C@H]2C[C@@H]3c4[nH]c5cc(OC)ccc5c4CCN3C[C@H]2C[C@@H](OC(=O)/C=C/c2ccc(O)c(OC)c2)[C@@H]1OC | inactive | inactive | inactive | inactive |  |  |  | 
O=C(Oc1ccccc1)c1ccccc1O | inactive | inactive | inactive | inactive |  |  |  | 
C[C@](N)(Cc1ccc(O)c(O)c1)C(=O)O | inactive | inactive | inactive | inactive |  |  |  | 
O=c1oc2cc(O)ccc2c2oc3cc(O)ccc3c12 | inactive | inactive | inactive | inactive |  |  |  | 
Cc1nc2sccn2c(=O)c1CCN1CCC(=C(c2ccc(F)cc2)c2ccc(F)cc2)CC1 | 30.9 µM (active) | 38.9 µM (active) | 15.5 µM (active) | inactive |  |  |  | 
C=CC(C)(CCC=C(C)C)OC(C)=O (stereo not given) | inactive | inactive | inactive | inactive |  |  |  | 
CN1CCN(CCCN2c3ccccc3Sc3ccc(Cl)cc32)CC1 | inactive | inactive | inactive | inactive |  |  |  | 
CC(C)=CCC[C@](C)(O)[C@@H]1CC=C(C)CC1 | inactive | inactive | inactive | inactive |  |  |  | 
CCCCCCc1ccc(O)cc1O | inactive | inactive | inactive | inactive |  |  |  | 
CCCc1ccccc1 | inactive | inactive | inactive | inactive |  |  |  | 

SMILES | Potency [1] | Potency [2] | Potency [3] | Potency [4] | activity, negative = inhibition [1] | activity change, negative = inhibition [2] | activity change, negative = inhibition [3] | activity change, negative = inhibition [4]
CCOC(=O)C(C)(C)Oc1ccc(Cl)cc1 | inactive | inactive | inactive | inactive |  |  |  | 
CCCCCCCC/C=C\CCCCCCCC(=O)O | inactive | inactive | inactive | inactive |  |  |  | 
CC(=O)OCC(=O)[C@@]1(O)CC[C@H]2[C@@H]3CCC4=CC(=O)C=C[C@]4(C)[C@H]3[C@@H](O)C[C@@]21C | inactive | inactive | inactive | inactive |  |  |  | 
CCn1c2ccccc2c2cc(N)ccc21 | inactive | inactive | inactive | inactive |  |  |  | 
CCCNC(C)C(=O)Nc1c(C)csc1C(=O)OC (stereo not given) | inactive | inactive | inactive | inactive |  |  |  | 
COC(=O)c1ccc([N+](=O)[O-])cc1 | inactive | inactive | inactive | inactive |  |  |  | 
CCCOC(=O)c1ccccc1 | inactive | inactive | inactive | inactive |  |  |  | 
NCC(=O)CCC(=O)O | inactive | inactive | inactive | inactive |  |  |  | 
CC(C)CC(C)CC(C)CC(C)COC(=O)c1ccccc1C(=O)OCC(C)CC(C)CC(C)CC(C)C (stereo not given) | inactive | inactive | inactive | inactive |  |  |  | 
CCN(CCC#N)c1ccc(N=Nc2c(Cl)cc([N+](=O)[O-])cc2Cl)cc1 | inactive | inactive | inactive | inactive |  |  |  | 
COc1ccc(C(=O)N2CCN(CC(=O)N3CCOCC3)CC2)cc1 | inactive | inactive | inactive | inactive |  |  |  | 
CC[C@]12CCCN3CCc4c(n(c5ccccc45)[C@@](O)(C(=O)OC)C1)[C@@H]32 | inactive | inactive | inactive | inactive |  |  |  | 
Cc1ccc(S(=O)(=O)NC(=O)NC2CCCC2)cc1 | inactive | inactive | inactive | inactive |  |  |  | 
NCCCCCC(=O)O | inactive | inactive | inactive | inactive |  |  |  | 
OC[C@H]1O[C@H](O[C@]2(CCl)O[C@H](CCl)[C@@H](O)[C@@H]2O)[C@H](O)[C@@H](O)[C@H]1Cl | inactive | inactive | inactive | inactive |  |  |  | 
CCCCCCCCCCCC(=O)Cl | inactive | inactive | inactive | inactive |  |  |  | 
CCCCCCC(CO)CCCC (stereo not given) | inactive | inactive | inactive | inactive |  |  |  | 
CCC(C)C1N=C(C)C(C)S1 (stereo not given) | inactive | inactive | inactive | inactive |  |  |  | 
NC(N)=NS(=O)(=O)c1ccc(N)cc1 | inactive | inactive | inactive | inactive |  |  |  | 
Nc1c(I)cc(I)c(C(=O)N(CCC(=O)O)c2ccccc2)c1I | inactive | inactive | inactive | inactive |  |  |  | 
